The whole screen tested about 640,000 compounds, of which about 9,300 (1.5%) were called active. The entries come from a sample that favours actives as a whole. A number with no mark means an inactive call. Rule as the data show it: active = inhibition above about 32%; inactive = the rest.

The assay can be described thus: TEAD-YAP interaction inhibition, primary screen, TEAD-YAP interaction inhibitor project, luminescence, HEK-TIYL cells (AID 1259422).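 Also: 0% = median of test compound wells and 100% = reference inhibitor wells.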 To be noted: TEAD-Gal4/YAP UAS-luciferase luminescence, at 9.12 µM, active compounds read high.
As to `CCNCC(=O)Nc1ccc(NC(C)=O)cc1`, the inhibition is 5.37%.
For `CCOC(=O)C1CCN(C(=O)/C(=C/c2ccco2)NC(=O)c2ccc(C)c(C)c2)CC1` the value was 3.59%; for `CCCc1cc(=O)[nH]c2nnc(SCC(=O)Nc3cc(OC)ccc3OC)n12`, -0.38%; for `Cc1nc(NC(=O)c2cc(Br)ccc2Cl)sc1C`, -57.6%.
For `Cc1ccc(N(C(=O)c2snc(C(N)=O)c2N)C(C)C(=O)NC(C)(C)C)cc1C` (configuration not stated) the value was -0.01%; for `Nc1nc2nonc2nc1Nc1ccccc1`, 10.4%; for `c1ccc2oc(=Nc3cccc4ccccc34)c(-c3nc4ccccc4[nH]3)cc2c1`, 41.4% (active).
The figure for `O=C1c2cc(S(=O)(=O)N3CCCC3)ccc2-c2ccc(S(=O)(=O)N3CCCC3)cc21` is -1.36%; for `COCCNCC(=O)Nc1cccc2ccccc12` it is 8.26%; for `Cc1cccc(NC(c2ccc3c(c2)OCO3)c2ccc3ccc(C)nc3c2O)n1` (configuration not stated) it is 15.8%.
Consider `CN(c1ccc2nc3ccccc3c(=O)n2n1)C1CCCCC1`, for which the inhibition is 89.7% (active).
Take `COc1cc(Nc2cc(-c3nocc3-c3cnn(C)c3)ccn2)ccc1N1CCOCC1`: the inhibition was 15%.
The figure for `COc1ccc(-c2cnnc(N(C)CCC3CCOCC3)n2)cc1` is -22.1%; for `COc1cccc(/C=C2\SC(=S)N(c3ccc(C(=O)O)c(O)c3)C2=O)c1OC` it is 47.1% (active).
As to `COc1ccc(C(=O)N/N=C(\C)CC(=O)Nc2ccccc2)c(OC)c1`, the inhibition is -36.2%.
`COc1cccc2c1OC1(CCN(C(=O)Cc3ccc(F)cc3F)CC1)OC2`: the inhibition is -1.73%.
Turning to `COc1ccc(OC)c(C(=O)c2ccc(C(=O)NC3CC(C)(C)NC(C)(C)C3)cc2)c1`, the inhibition is 17.9%.
For `CCCOC(=O)C1=C(C)N(C)C(=O)NC1c1cc(Br)c(O)c(OC)c1` (configuration not stated) the value was 3.09%.
For `Cc1cc2c(cc1C)NC(c1cccc3ccccc13)C1=C(CC(C)(C)CC1=O)N2` (configuration not stated) the value was -9.75%.
Turning to `Cc1ccccc1-n1c(-c2ccc(Br)cc2)n[nH]c1=S`, the inhibition is -9.56%.
For `Oc1ccc2ncccc2c1C(Nc1ccccn1)c1ccccc1` (configuration not stated) the value was 6.96%.
The figure for `CCCCOC(=O)c1cc(-c2ccc(OC)cc2)nc2ccc(Br)cc12` is 0.12%.
The figure for `Cn1nnnc1-c1ccc(Nc2nccc(-c3ccc(N4CCC(O)CC4)c(C#N)c3)n2)cc1` is 37.5% (active); for `O=c1onc(-c2cccs2)n1Cc1ccccc1` it is 4.82%.
`NC(=O)N/N=C/c1cn(-c2ccccc2)nc1-c1cc2ccccc2oc1=O`: the inhibition was 40.6% (active).
`Cc1nc2c(C(=O)NCc3ccc(F)cc3)cnn2c(C)c1Cc1cccc(Cl)c1`: the inhibition was 0.57%.
As to `CC1CCCN(C(=O)Cn2c(=O)oc3ccccc32)C1` (configuration not stated), the inhibition was 7.96%.

The values above are taken from PubChem BioAssay AID1259422 (The Scripps Research Institute Molecular Screening Center, 2018).
